# IL1B secr inh = qHTS for Inhibitors of Inflammasome Signaling: IL-1-beta AlphaLISA Primary Screen. activity change, % at 57.5 µM. THP-1 LPS/ATP IL-1B secretion, AlphaLISA, 16 h; stronger effect = lower value. actives 4.7% (n = 360,000); in the data active = activity change below about -50%; inconclusive = mostly about -30% to -49%
#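 THP-1 cells pretreated 1 hr with compounds (up to 57.5 uM final), then stimulated with LPS (250 ng/mL final) plus ATP (1.25 mM final); secreted IL-1B measured by AlphaLISA after 16 hr, decreased signal indicating inhibition.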
# DT40 TDP1 CPT = qHTS for Inhibitors of human tyrosyl-DNA phosphodiesterase 1 (TDP1): qHTS in cells in presence of CPT. chicken DT40 Tdp1-/-;hTDP1 cells + 20 nM CPT, ATP luminescence, 48 h. Potency, µM (doses to about 46.2 µM), without a hit: top-dose activity change, negative = growth inhibition, hits mostly inhibitors. actives 12% (n = 420,000); note: potency is the fitted concentration of half-maximal effect; nearly all actives have a fitted effect of over 55% in size
#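 Chicken DT40 Tdp1-/- cells stably complemented with human TDP1 were seeded at 400 cells/well in medium containing 20 nM camptothecin, exposed to pin-transferred compounds, and grown at 37 °C for at least 48 hr. Viability was read as ATP luminescence.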
# TDP1 cell noCPT = qHTS for Inhibitors of human tyrosyl-DNA phosphodiesterase 1 (TDP1): qHTS in cells in absence of CPT. actives 15% (n = 420,000). DT40 Tdp1-/- hTDP1 cells, no CPT, ATP luminescence, 48 h. Potency, µM (series often up to 46.2 µM), for inactives: at the top dose activity change, negative = growth inhibition, most hits filed as inhibitors; note: potency is the fitted concentration of half-maximal effect; nearly all actives have a fitted effect of over 55% in size
#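 Camptothecin absent (DMSO only). Human TDP1-complemented DT40 knockout cells, 400 cells/well, 37 °C for minimum 48 hr; ATP measured via CellTiter-Glo, 30 min dark incubation, luminescence.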
# HT1080 IDH1KD tx = qHTS for induction of synthetic lethality in tumor cells producing 2HG: qHTS for the HT-1080-IDH1KD cell line. actives 2% (n = 360,000). AID 686971, 2013. Potency, µM (doses to about 46.1 µM), for inactives: top-dose activity, negative = toxicity, hits mostly cytotoxic. HT-1080 IDH1 knockdown viability, ATP luminescence, 48 h;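 note: potency is the fitted concentration of half-maximal effect; 0% = DMSO wells and -100% = cell-free medium wells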
#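 IDH1KD HT-1080 cells, 750/well, RPMI + 5% FBS; compound pinned after 2 h settling; 48 h, 37 °C; CellTiter-Glo luminescence; % activity normalised to DMSO and no-cell wells; curves fitted, classed by r2 and efficacy.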
# HT1080-NT tox = qHTS for induction of synthetic lethality in tumor cells producing 2HG: qHTS for the HT-1080-NT fibrosarcoma cell line; Potency, µM (highest dose often 46.1 µM), without a hit: at the highest dose activity, negative = less viability, hits mostly cytotoxic; HT-1080-NT fibrosarcoma viability, CellTiter-Glo ATP luminescence, 48 h; AID 686970, 2013; actives 1.6% (n = 360,000);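 note: NT is the 2HG producing partner of a matched IDH1 knockdown line; potency is the fitted concentration of half-maximal effect; 0% = DMSO-treated cells and -100% = media-only wells without cells; nearly all actives have a fitted effect of over 55% in size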
#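 Toxicity toward the 2HG-producing NT line was scored as %Activity, normalised to DMSO and no-cell wells, from CellTiter-Glo luminescence after 48 hours' treatment.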
# Starred values were filed as active, the others as inactive; ? = inconclusive; / = no result given; ! = not confirmed by another sample. Only some compounds are listed: those with a hit (about 19% of all), similar ones and a draw of the others. Unless noted, calls come from the whole dose curve; as a rule, active = well fitted curve in the direction sought with a large enough effect; inconclusive = small, poorly fitted or top-dose-only effect, or another doubt; inactive = no such curve, though single readings can be large; an effect the other way counts as inactive or inconclusive. Unless noted, % is set by controls: 0 for no effect and ±100 for the full control effect.
SMILES,IL1B secr inh,DT40 TDP1 CPT,TDP1 cell noCPT,HT1080 IDH1KD tx,HT1080-NT tox
CCOC(=O)c1c(-c2ccccc2Cl)cn2ccccc12,13,?,?,-2%,-5%
CCCCCCCCN1C(=O)[C@H](CC(=O)NCCCCc2ccccc2)C[C@@]2(C(=O)OC)CCCCC=C12,-15,?,?,?,?
COc1cc(SC)ccc1C(=O)Nc1ccncc1,?,16µM*,13µM*,-3%,12%
CCCn1c(NC(=O)C2CCN(C(=O)c3ccc(F)cc3)CC2)nc2ccccc21,0,18µM*,?,-5%,0%
CCCCCC(=O)NNC(=S)NC(=O)c1ccc([N+](=O)[O-])cc1,-14,-6%,?,-1%,-6%
Cc1nn(Cc2ccccc2)c(C)c1NC(=O)c1cc(-c2ccco2)on1,6,?,?,1%,0%
CCCCCCC[n+]1ccc(/C=C/c2c[nH]c3ccccc23)cc1,/,0.28µM*,0.32µM*,/,/
O=C(COC(=O)/C=C/c1cccs1)Nc1cccc(S(=O)(=O)N2CCCC2)c1,4,13µM*,23µM*,14%,5%
Nc1nnc(SCc2ccc(Cl)cc2)s1,-22,-21%,-16%,-7%,-1%
Cc1cc2nc(-c3ccc(Cl)cc3)c(CC(C)(C)C)n2c(C)c1Br,10,15µM*,?,-26%,-23%
Cc1ccccc1OCc1n(CC(=O)OC2CC(C)CCC2C(C)C)c2ccccc2[n+]1C (centres undefined),-97*!,10µM*,2.6µM*,7.3µM*,16µM*
O=C(Nc1c(C(=O)Nc2ccc(F)cc2)oc2ccccc12)c1ccccc1F,/,?,21µM*,/,/
CCCC(=O)NC(=S)Nc1ccc(S(=O)(=O)Nc2ccc(OCC)cc2)cc1,8,12µM*,?,23µM*,4.6µM*
Cc1ccc2c(CN3CCN(Cc4ccccc4Cl)CC3)cc(=O)oc2c1,/,16µM*,23µM*,/,/
O=C(Nc1ccc(OC(F)(F)F)cc1)C(NS(=O)(=O)c1cccc2nsnc12)c1ccccc1 (centres undefined),/,16µM*,?,/,/
CN(c1ccccc1)S(=O)(=O)c1ccc(NC(=S)NC(=O)C2CC2)cc1,-11,?,12µM*,0%,-14%
O=C(O)c1ccccc1NC(=O)C(c1ccccc1)c1ccccc1,55,-5%,-12%,-9%,0%
Cc1nc(NCC2CCCO2)c2nnn(Cc3c(F)cccc3Cl)c2n1 (centres undefined),7,-23%,?,5%,1%
C[C@]1(CC/C(=C/CO)CO)[C@H](CO)CC[C@@]23COC(=O)C2=CCC[C@@H]31,5,-2%,0%,-8%,2%
CCOC(=O)c1cnn(-c2ccc(OC)cc2)c1C1CCN(C(=O)OC(C)(C)C)CC1,/,?,26µM*,/,/
Cn1nc(C(=O)NNc2c(F)c(F)cc(F)c2F)c2ccccc2c1=O,42,-16%,1.5µM*,-3%,-2%
COc1cc(/C=C(\C#N)c2nc3ccccc3s2)cc([N+](=O)[O-])c1O,92,?,16µM*,-12%,-17%
CCCc1ccc(C#N)c(SC2CC(=O)N(c3ccc(OC)cc3)C2=O)n1 (centres undefined),24,7%,0%,-1%,-1%
Cc1ccsc1/C=C(\C#N)C(=O)NC1CCS(=O)(=O)C1 (centres undefined),0,-5%,11%,0%,-2%
Cc1ccc(S(=O)(=O)NCC(=O)NCC2CCCCC2)cc1C,-8,-3%,-4%,6%,12%
CCOc1ccc(NC(=O)COc2ccc(C(=O)NCc3cccnc3)cc2OC)cc1,5,?,?,4%,1%
